According to PubChem BioAssay (NCI):
About 83,000 compounds went through this panel and 20% of them were active in at least one assay; those are over-represented in the sample as a whole.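 Values shown are percent growth following 48 h exposure of cells in 96-well plates to a single concentration of compound; below 10 was considered active.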 Activity calls are given as the source filed them.

What was measured:
Experiment in all cases: NCI-60 one-dose screen, 48 h (100 = growth as untreated, 0 = no growth, -100 = all killed)
[1] = tested on: HCT-15 colon; conditions: 10 µM unless noted
[2] = tested on: HT29 colon; conditions: 10 µM unless noted
[3] = tested on: SNB-75 CNS; conditions: 10 µM unless noted
[4] = tested on: SNB-19 CNS; conditions: 10 µM unless noted
[5] = tested on: U251 CNS; conditions: 10 µM unless noted
[6] = tested on: PC-3 prostate; conditions: 10 µM unless noted
[7] = tested on: SK-MEL-5 melanoma; conditions: 10 µM unless noted
[8] = tested on: UACC-62 melanoma; conditions: 10 µM unless noted
[9] = tested on: LOX IMVI melanoma; conditions: 10 µM unless noted
[10] = tested on: SK-MEL-28 melanoma; conditions: 10 µM unless noted
[11] = tested on: SK-MEL-2 melanoma; conditions: 10 µM unless noted
[12] = tested on: EKVX NSCLC; conditions: 10 µM
[13] = tested on: SN12C renal; conditions: 10 µM unless noted
[14] = tested on: UO-31 renal; conditions: 10 µM unless noted
[15] = tested on: TK-10 renal; conditions: 10 µM unless noted
[16] = tested on: ACHN renal; conditions: 10 µM unless noted
[17] = tested on: CAKI-1 renal; conditions: 10 µM unless noted
[18] = tested on: CCRF-CEM leukemia; conditions: 10 µM
[19] = tested on: MOLT-4 leukemia; conditions: 10 µM unless noted
[20] = tested on: A498 renal; conditions: 10 µM unless noted

Measured: growth

COc1ccc(CNCCCN2C(=O)c3ccc4c5c(ccc(c35)C2=O)C(=O)N(CCCNCc2ccc(OC)c(OC)c2OC)C4=O)c(OC)c1OC
active: [1] -63.7% | [2] -76.4% | [3] -96.8% | [4] -79.5% | [5] -94.2% | [6] -71.9% | [7] -97.9% | [8] -78.4% | [9] -84.7% | [10] -92.9% | [11] -88.4% | [12] -77.2% | [13] -90.8% | [14] -91.5% | [15] -84.7% | [16] -90.3% | [17] -52.5% | [18] -34% | [19] -43.9%

Cc1c(O)c(N=Nc2ccc(C(=O)O)c(O)c2)c2ccccc2c1O
inactive: [1] 117% | [2] 96.9% | [3] 109% | [4] 105% | [5] 101% | [6] 77.4% | [7] 96.1% | [8] 92.5% | [9] 86.4% | [10] 131% | [11] 92.7% | [12] 66.4% | [13] 96.3% | [14] 74.3% | [15] 116% | [16] 97.6% | [17] 84.5% | [20] 86.3% | [18] 112% | [19] 76.6%

CC(=O)OCC1O[C@@H](OC(C)=O)[C@@H](NC(=O)NS(=O)(=O)c2ccccc2)C(OC(C)=O)[C@@H]1OC(C)=O (stereo not given in full)
active: [11] -51.6%
inactive: [1] 96.6% | [2] 111% | [3] 91.2% | [4] 98.7% | [5] 106% | [6] 102% | [7] 102% | [8] 101% | [9] 99.6% | [10] 108% | [12] 96.4% | [13] 97.2% | [14] 90.9% | [15] 98.6% | [16] 104% | [17] 94.9% | [20] 71.9% | [18] 97% | [19] 98.6%

CC1C(=O)CCCC1=O
inactive: [1] 96.6% | [2] 94% | [3] 90.9% | [4] 106% | [5] 108% | [6] 108% | [7] 106% | [8] 103% | [9] 106% | [10] 105% | [11] 99% | [12] 110% | [13] 95.6% | [14] 86.7% | [15] 102% | [16] 104% | [17] 100% | [20] 138% | [18] 92.1% | [19] 95.1%

O=C(N/N=C/c1coc2ccccc2c1=O)c1cc2oc(-c3ccccc3)cc2[nH]1
inactive: [1] 100% | [2] 107% | [3] 83.8% | [4] 92.9% | [5] 97.9% | [6] 72.1% | [7] 84% | [8] 94.6% | [9] 98.4% | [10] 91.9% | [11] 75.4% | [12] 90.5% | [13] 120% | [14] 86.2% | [15] 143% | [16] 106% | [17] 95.3% | [20] 101% | [18] 103% | [19] 55.9%

NC(N)=Nc1ccc(/C=C2\C=Cc3ccccc32)cc1
inactive: [1] 68% | [2] 36.1% | [3] 52.7% | [4] 75.6% | [5] 67.8% | [6] 51.9% | [7] 79.6% | [8] 69% | [9] 40% | [10] 91.6% | [11] 85.6% | [12] 75.7% | [13] 79.3% | [14] 49.1% | [15] 78.1% | [16] 67.8% | [17] 64.2% | [20] 47.7% | [18] 49.4% | [19] 37.2%

CCC(C)(C)c1ccc(OCCCCCCN2CCN(c3ccc(C)c(Cl)c3)CC2)cc1
active: [18] -43.1%
inactive: [1] 64.8% | [2] 82.8% | [3] 92.2% | [4] 103% | [5] 104% | [6] 78.1% | [7] 78.1% | [8] 79.2% | [9] 81.8% | [10] 96.5% | [11] 104% | [12] 83% | [13] 92.3% | [14] 64.5% | [15] 110% | [16] 91.3% | [17] 77.7% | [19] 98.3%

COc1cc(/C=C/C(=O)c2ccc(F)cc2)ccc1OCCCCOc1cc2c(cc1OC)C(=O)N1CCCC1C=N2 (stereo not given)
active: [1] -46.3% | [2] -49.3% | [3] -8.01% | [4] -35.3% | [5] -100% | [6] -38.3% | [7] -99.7% | [8] -86% | [9] -84.6% | [10] -42.1% | [11] -24.6% | [12] 8.29% | [13] -48.1% | [14] -63% | [15] -16.9% | [16] -85.9% | [17] -14.2% | [20] 7.77% | [18] -30.3% | [19] -19.4%

CC1(C)CC(=O)C2=C(C1)Oc1nc(N)c(C#N)c(N)c1C2c1ccc(F)cc1 (stereo not given)
inactive: [1] 123% | [2] 99.6% | [3] 101% | [4] 113% | [5] 107% | [6] 113% | [7] 91.6% | [8] 85.6% | [9] 96.6% | [10] 110% | [11] 107% | [12] 97.4% | [13] 107% | [14] 181% | [15] 72.8% | [16] 107% | [17] 92.3% | [20] 102% | [18] 118% | [19] 74.4%

CC(C)(C)c1ccc([I+]c2ccc(C(C)(C)C)cc2)cc1
inactive: [1] 69.4% | [2] 11% | [3] 18.7% | [4] 13.8% | [12] 15.6% | [14] 62.8% | [15] 23.5% | [16] 47.3% | [17] 87.6% | [19] 12.1%
active: [5] 3.28% | [6] 0.197% | [7] -94.7% | [8] -42.2% | [9] -88% | [10] 6.31% | [11] -2.7% | [13] 3.97% | [20] -2.59% | [18] 9.22%

COc1ccc(Cn2cc3c(c2-c2ccccc2)CCc2cnoc2-3)cc1OC
active: [3] -11.1%
inactive: [1] 32% | [2] 16.5% | [4] 50.3% | [5] 36.8% | [6] 26.5% | [7] 10.5% | [8] 48.7% | [9] 43.3% | [10] 58.6% | [11] 48% | [12] 46.5% | [13] 49.5% | [14] 35.3% | [15] 70.4% | [16] 57.7% | [17] 18.9% | [20] 18.5% | [18] 17.1% | [19] 35.9%

COc1ccc(/C(=C(\c2ccccc2)[N+](=O)[O-])c2ccc(OCCN3CCCC3)cc2)cc1
active: [1] 6.54% | [2] 9.77% | [7] -78.2% | [9] -20.1% | [10] -10.3%
inactive: [3] 76% | [4] 87.8% | [5] 74.1% | [6] 69.4% | [8] 38.4% | [11] 79.4% | [12] 96.9% | [13] 83.4% | [14] 28.1% | [15] 80.4% | [16] 75.4% | [17] 76.9% | [18] 67.6% | [19] 71.9%

C#CCCCCCCC[C@@H]1OC(=O)[C@H]([C@@H](C)CC)NC(=O)[C@H]([C@@H](C)CC)NC(=O)CC(=O)[C@@H]1C
inactive: [1] 98.2% | [2] 115% | [3] 76.1% | [4] 97.7% | [5] 103% | [6] 85.9% | [7] 101% | [8] 88.7% | [9] 92.1% | [10] 108% | [11] 106% | [12] 97.8% | [13] 98.5% | [14] 67.3% | [15] 117% | [16] 94% | [17] 71.4% | [18] 89.8% | [19] 80.3%

C/C=C(/C)C(=O)OC1C=C(CO)C(=O)C(OC(=O)/C(C)=C\C)C1C(C)C (stereo not given)
active: [1] -49.3% | [2] -65.6% | [3] -43.4% | [4] -54% | [5] -73.8% | [6] -54.1% | [7] -99.3% | [8] -84.7% | [9] -92.5% | [10] -92.6% | [11] -48.9% | [12] -55.1% | [13] -56.9% | [14] -100% | [15] -88.8% | [16] -100% | [17] -98.7% | [20] -77.6% | [18] -3.36% | [19] -16.8%

O=C(NCCCl)Nc1nccnc1OCc1ccc(F)cc1
inactive: [1] 104% | [2] 102% | [3] 90.3% | [4] 94.9% | [5] 101% | [6] 96.5% | [7] 107% | [8] 93.7% | [9] 98.3% | [10] 109% | [11] 100% | [12] 97.5% | [13] 94.1% | [14] 86.8% | [15] 138% | [16] 105% | [17] 89.6% | [18] 96% | [19] 91.9%

COC(=O)c1ccc2[nH]c(O)c(C(=Nc3ccc(N(C)C(=O)CN4CCN(C)CC4)cc3)c3ccc4c(c3)OCO4)c2c1
inactive: [4] 14% | [5] 13.4% | [6] 19.3% | [7] 10.1% | [8] 31.8% | [10] 20.8% | [12] 37.3% | [13] 10.9% | [14] 14.7%
active: [1] 8.49% | [2] 4.28% | [3] -1.84% | [9] 6.8% | [11] -36.7% | [15] -9.95% | [16] 8.02% | [17] 4.52% | [20] -19.1% | [18] 4.01% | [19] 0.682%
